About 79,000 compounds went through this panel and 15% of them were active in at least one assay; those are over-represented in the sample as a whole. Values without a mark were called inactive. Active and inactive are the calls of the source. No stated cut-off is given here; in the data, active means growth inhibition above about 70%; inactive means the rest.
Assay: NCI Yeast Anticancer Drug Screen. Data for the bub3 strain (AID 167)
Conditions: S. cerevisiae bub3 mutant strain, active compounds read high
Experimental: Growth inhibition of yeast strains with defined genetic alterations is measured as a screen for potential anti-cancer activity. Selected strains with alterations in DNA damage repair or cell cycle control were exposed to compounds and growth inhibition was measured relative to vehicle treated controls. The strain used in this assay is bub3

[1] = at 5.0 µM (retest, dose inferred, filed as 0.5)
[2] = at 50.0 µM (retest, dose inferred, filed as 5.0)

SMILES	growth inhibition [1]	growth inhibition [2]	growth inhibition (at 50.0 µM)
CCOC(=O)c1ccc(N=Cc2cc(Cl)cc(Cl)c2O)cc1	62%	96% (active)	87.2% (active)
O=C1c2cc(F)ccc2-c2c(F)cc(F)c(F)c21	-7%	-14%	5.95%
CCCCCCCC/C=C\CCCCCCCC(=O)OCCCCC	-6%	-8%	40.5%
Cc1c2cnccc2c(C)c2c1sc1ccccc12	56%	93% (active)	81.3% (active)
CCN(CC)c1ccc(Cl)c2c1C(O)(C(C)C)C2(C)C (configuration not stated)	14%	98% (active)	89.8% (active)
OCC1CCc2[nH]c3ccccc3c2C1 (configuration not stated)	-65%	-58%	12%
Nc1cc(Cl)ccc1C(=O)O	3%	50%	96.4% (active)
CCOc1ccc2c(c1)nc1cc(Cl)ccc1[n+]2C	26%	88% (active)	82.8% (active)
Cc1ccccc1C(=O)c1ccc(O)c2ccccc12	4%	71% (active)	55.2%
Nc1ccc(-c2ccc(N)cc2S(=O)(=O)O)c(S(=O)(=O)O)c1	2%	7%	1.8%
COc1cc(CCN=Cc2cc(Cl)cc(Cl)c2O)c([N+](=O)[O-])cc1OC	51%	94% (active)	77.7% (active)
OCCSC(=S)Nc1ccc(Cl)c(Cl)c1	44%	99% (active)	99.8% (active)
O=C1Nc2ccc([N+](=O)[O-])c3c([N+](=O)[O-])ccc1c23	2%	70% (active)	34.2%
Cc1cc(Oc2nc(Cl)nc(C(Cl)(Cl)Cl)c2Cl)cc(C)c1N(C)C (tested in a mixture with another compound)	7%	30%	92.6% (active)

From PubChem BioAssay (NCI)
